Out of some 2,100 compounds screened, about 670 (32%) were called active. Another 50% or so got no clear call; they are omitted. Calls follow the shape of the dose curve; as a rule, active = well fitted inhibition curve with a large enough effect; inconclusive = small, poorly fitted or top-dose-only effect; inactive = no such curve, though single readings can be large or run the other way. This is one part of the list.
% is scaled to controls: 0 for no effect and ±100 for the full control effect; potency is read from the fitted curve at half-maximal effect.

The assay can be described thus: CMV-Luciferase Counterscreen for Inhibitors of ATXN expression. Also: nearly all actives have a fitted effect of over 55% in size. The conditions noted are these: HEK-293 CMV-luciferase reporter, luminescence, 24 h; series mostly up to 57.5 µM.
With `CN(C)CCC(c1ccc(Br)cc1)c1ccccn1` (stereo not drawn), the Potency entry is “inactive”.
Regarding `COc1ccc(-c2csc(NC(=O)C3CCN(c4ncnc5sc(C)c(C)c45)CC3)n2)cc1OC`, the Potency was 3.55 µM (active).
In the case of `CC[C@H]1CN2CCc3cc(OC)c(OC)cc3[C@@H]2C[C@@H]1C[C@H]1NCCc2cc(OC)c(OC)cc21`, the Potency was 0.0794 µM (active).
`Cc1ccnc(NC(=S)N2CCN(c3cccc(C(F)(F)F)c3)CC2)c1`: the Potency entry was “inactive”.
On the same count and under the same terms, to `O=C(CCCN1C(=O)S/C(=C\c2ccccc2)C1=O)NNC(=O)c1ccccc1O` belongs 2.24 µM (active); to `CCn1c(C)cc(C(=O)CN2C(=O)c3ccccc3S2(=O)=O)c1C`, 0.398 µM (active).
Turning to `CCN1CCN(C2=C(NS(=O)(=O)c3ccc(C)cc3)C(=O)c3ccccc3C2=O)CC1`, the Potency is 3.55 µM (active).
On the same count and under the same terms, to `CCN1CCN(C(=S)c2ccc(-c3ccccc3)cc2)CC1` belongs 2 µM (active).
For the molecule `COc1ccccc1/C=C\C(=O)NCC(=O)N/N=C/c1cccc(OC)c1O`, the Potency is 12.6 µM (active).
Still for that read-out and setting: next, `CCn1c2ccccc2c2cc(C3C(C#N)=C(N)Oc4n[nH]c(COC)c43)ccc21` (stereo not drawn): 2.82 µM (active).
For `CC1Cc2cc(-c3csc(NC(=O)Cc4cccs4)n3)ccc2N1S(C)(=O)=O` (stereo not drawn), the Potency is 1.41 µM (active).
Still for that read-out and setting: next, `COc1ccc(-c2csc(NC(=O)c3ccc(OCC(=O)N4CCOCC4)c(OC)c3)n2)cc1OC`: 14.1 µM (active); `COc1ccc(C(CCNC(C)c2ccccc2)c2ccc(F)cc2)cc1` (stereo not drawn): “inactive”; `COc1cc(/C=N/Nc2snc(SC)c2C#N)cc(OC)c1OC`: “inactive”.
For the molecule `CCc1ccc(-c2cc(C(F)(F)F)n3nc(C(=O)Nc4cnn(Cc5ccc(C)cc5)c4)cc3n2)s1`, the Potency entry is “inactive”.
Take `CCOc1ccccc1C(=O)Nc1ccc2nc(N3CCN(c4ncccn4)CC3)cc(C)c2c1`: the Potency is 11.2 µM (active).
Regarding `S=C(Nc1cc(Cl)ccc1Oc1ccccc1)N1CCN(c2ccccn2)CC1`, the Potency was 17.8 µM (active).
For the molecule `O=c1c2c(-c3ccccc3)csc2nc2c3ccccc3c(NCCN3CCOCC3)nn12`, the activity change, negative = inhibition was -12% [at 11.4 µM] (inactive).
Consider `Cc1cc(=O)oc2c1c(C)nn2-c1cccc(Cl)c1`, for which the activity change, negative = inhibition is -12.8% [at 11.4 µM] (inactive).
On to `O=C(COc1ccc(Br)cc1CO)Nc1ccc(S(=O)(=O)N2CCCCC2)cc1`, for which the Potency was 17.8 µM (active).
As for `O=C(CN1C(=O)c2ccccc2S1(=O)=O)Nc1ncc(Cl)cc1Cl`, the Potency is 3.16 µM (active).
Turning to `COc1ccccc1N1C(=O)N(C(C)=O)C2C1Nc1ccccc1N2C` (stereo not drawn), the Potency result is “inactive”.
With `NC(=O)c1cc([N+](=O)[O-])ccc1NCc1ccc(N)cc1`, the Potency is 6.31 µM (active).
On to `Cc1ccccc1S(=O)(=O)Cc1ccc(C(=O)N2CCN(c3cccc(C)c3C)CC2)o1`, for which the Potency is 3.98 µM (active).
In the case of `O=C(Nc1nc(NC(=O)c2ccco2)n(-c2ccccc2)n1)c1ccccc1`, the Potency is 6.31 µM (active).
For `CC(=NNC(=O)c1ccncc1)c1ccc2ccccc2c1O`, the Potency is 0.794 µM (active).
Regarding `Cc1cccc2sc(NNC(=O)c3ccc(S(=O)(=O)N4CCCC(C)C4)cc3)nc12` (stereo not drawn), the Potency was 4.47 µM (active).
Regarding `CC(NC1=CC(=O)c2cccnc2C1=O)C(O)c1ccccc1` (stereo not drawn), the Potency was 15.8 µM (active).
In the case of `CCN(CC)CCCNc1nc2ccccc2c2nc(-c3ccncc3)nn12`, the Potency is 12.6 µM (active).
`Clc1ccccc1C(c1ccccc1)(c1ccccc1)n1ccnc1`: the Potency was 3.16 µM (active).
For `COc1cccc(/C=N/NC(=O)CSc2ccccc2C)c1O`, the Potency was 7.08 µM (active).
For the molecule `Cc1cc(Cl)ccc1-c1cc2nc(NCCCN(C)C)n(C)c(=O)c2s1`, the activity change, negative = inhibition is 5.92% [at 11.4 µM] (inactive).
Consider `CCCC(=O)NC(c1ccccc1)c1ccc2cccnc2c1O` (stereo not drawn), for which the Potency was 2.24 µM (active).
In the case of `COc1ccc(N=Cc2cc3c(cc2O)OC(N)=C(C#N)C3c2ccccc2)cc1` (stereo not drawn), the activity change, negative = inhibition was -22.6% [at 11.4 µM] (inactive).
For `COc1ccccc1C(=O)NNC(=S)NC(=O)c1ccco1`, the Potency was 7.94 µM (active).
As for `CCc1ccc(NC(=O)C2CCN(S(=O)(=O)c3ccc4c(c3)CC(C)N4C(C)=O)CC2)cc1` (stereo not drawn), the Potency is 3.16 µM (active).
Regarding `COc1ccc(/C(N)=N/OC(=O)N2CCOCC2)cc1`, the activity change, negative = inhibition is 20.7% [at 11.4 µM] (inactive).
Consider `Cc1nn(-c2ccccn2)c2c1C(=O)CC(C)(C)C2N=[N+]=[N-]` (stereo not drawn), for which the activity change, negative = inhibition is -24.8% [at 11.4 µM] (inactive).
Regarding `Nc1ccc(OC(=O)Nc2ccc(O)cc2)cc1`, the Potency was 12.6 µM (active).
In the case of `Cc1cc(C2=NNC(=NC3CC3)SC2)c(C)n1-c1ccccc1F`, the Potency is 0.631 µM (active).
For `O=c1c2c(nc3c(-c4cccc(Br)c4)c[nH]n13)CCCC2`, the Potency is 3.55 µM (active).
As to `O=C(N/N=C/c1cc(Cl)ccc1O)c1ccccc1Br`, the Potency was 8.91 µM (active).
Consider `COc1cccc(OC)c1C(=O)OCC(=O)NC(=O)NCc1ccccc1`, for which the activity change, negative = inhibition was -4.44% [at 11.4 µM] (inactive).
For `Cc1c(Cl)c([N+](=O)[O-])nn1Cc1ccc(C(=O)N/N=C\c2cc(Cl)ccc2O)o1`, the Potency was 0.631 µM (active).
For the molecule `O=C(c1ccoc1)N1CCN(c2cc(-c3cccnc3)nc3cc(-c4cccc(Cl)c4)nn23)CC1`, the Potency was 28.2 µM (active).
For `CC(=O)NC(c1cc(Cl)c2cccnc2c1O)C(C)C` (stereo not drawn), the Potency is 0.794 µM (active).
With `Cc1c(CC(=O)NCCCC(=O)O)c(=O)oc2cc3c(cc12)CCC(C)(C)O3`, the Potency is 11.2 µM (active).
For `Cc1ccc(SC2=C(Sc3ccc(C)cc3)C(=O)c3ccccc3C2=O)cc1`, the Potency result is “inactive”.
For the molecule `O=C(COc1ccc(F)cc1)N/N=C/c1cccc2cccnc12`, the Potency was 2.82 µM (active).
Take `O=[N+]([O-])c1ccc(O)c(/C=N/Nc2ncnc3c2cnn3-c2ccccc2)c1`: the Potency is 1.58 µM (active).
As to `COc1cc(NC(=O)c2cc(-c3ccccc3)nc3c2cnn3C(C)C)cc(OC)c1OC`, the Potency is 3.16 µM (active).
For `CCCc1cc(=O)[nH]c(-n2[nH]c3c(c2=O)CCCC3)n1`, the Potency was 12.6 µM (active).
Consider `CCN(CC)c1ccc(/C=N/NC(=O)CCC(=O)NCc2ccccc2)c(O)c1`, for which the Potency is 3.16 µM (active).
Regarding `CN(C)CCNC(=O)c1ccc(Cl)c2cc3ccccc3nc12`, the Potency is 10 µM (active).
On to `CCOC(=O)N(C)c1c(CC)nc2c(OCc3ccccc3C)cccn12`, for which the Potency is 20 µM (active).
As to `NCCCCCc1nnc(SCc2ccccc2Cl)o1`, the activity change, negative = inhibition was -36.5% [at 11.4 µM] (inactive).
Take `Clc1ccc(-c2cc(C3CCNCC3)[nH]n2)c(Cl)c1`: the Potency entry was “inactive”.
Regarding `Cc1ccc(/C=C2\SC(=S)N(CCCC(=O)Nc3ccccc3C(=O)O)C2=O)cc1`, the Potency was 2 µM (active).
As to `COc1ccc(Cl)cc1S(=O)(=O)N1CCN(C(=O)c2n[nH]c(=O)c3ccccc23)CC1`, the activity change, negative = inhibition is -26.4% [at 11.4 µM] (inactive).
On to `CN(C)c1ccc(Cc2cc3c(O)ccc(O)c3cc(Cc3ccc(N(C)C)cc3)c2=O)cc1`, for which the activity change, negative = inhibition is -9.62% [at 11.4 µM] (inactive).
Turning to `O=C(Nc1nc2cc(Cl)ccc2s1)C1CCCN(S(=O)(=O)c2cccc3cccnc23)C1` (stereo not drawn), the Potency is 25.1 µM (active).
Consider `CC(=O)NC(c1ccco1)c1ccc2cccnc2c1O` (stereo not drawn), for which the Potency is 1.58 µM (active).
On to `CC(=O)NC(c1ccco1)c1cc(Cl)c2cccnc2c1O` (stereo not drawn), for which the Potency was 7.94 µM (active).
Still for that read-out and setting: to `Cc1nc2ncnn2c(N2CCN(c3cccc(C(F)(F)F)c3)CC2)c1C` belongs 2.51 µM (active); to `COc1ccccc1NC(=S)NC(=O)c1ccc(Cn2cc(Br)cn2)cc1`, “inactive”.
On to `COc1cc(CNCc2ccncc2)cc(Br)c1OCc1ccccc1F`, for which the Potency is 2 µM (active).
Turning to `OC(c1cc(-c2cccc(Cl)c2)nc2ccccc12)C1CCCCN1` (stereo not drawn), the Potency was 22.4 µM (active).
On to `O=[N+]([O-])c1cc(O)c2ncccc2c1`, for which the Potency is 3.16 µM (active).
For `ClC(Cl)(Cl)c1nc2ccccc2n2nncc12`, the activity change, negative = inhibition is -25.9% [at 11.4 µM] (inactive).
Take `N#C/C(=C\C=C\c1ccccc1[N+](=O)[O-])C(=O)NCc1ccccc1`: the Potency was 3.16 µM (active).
As for `Cc1cc(Oc2ccc(Cl)cc2)nc(-c2ccccn2)n1`, the Potency result was “inactive”.
Regarding `CC(C)(C)c1nnc(N/N=C/c2ccccc2O)n(N)c1=O`, the Potency was 1.26 µM (active).
Turning to `Cc1sc2cc3c(c(C(=O)c4ccccc4)[n+]2c1C)-c1cccc2cccc-3c12`, the Potency is 3.16 µM (active).
Regarding `CC(C)[C@H](CO)Nc1nc(NCc2ccc(S(N)(=O)=O)cc2)c2ncn(C(C)C)c2n1`, the activity change, negative = inhibition was 41.8% [at 11.4 µM] (inactive).
Regarding `O=C(CNC(=O)c1ccc(F)cc1)N/N=C/c1cc(Br)ccc1OC(=O)/C=C/c1ccco1`, the Potency was 8.91 µM (active).
`COc1cc(C)c(C(=O)CC(=O)c2c(C)cc(OC)cc2C)c(C)c1`: the activity change, negative = inhibition was -13.8% [at 11.4 µM] (inactive).
Turning to `O=C(/C=C/c1ccccc1[N+](=O)[O-])c1ccccc1Br`, the activity change, negative = inhibition is 44.2% [at 11.4 µM] (inactive).
Turning to `Nc1ccc(Oc2ccccc2-c2ccccc2)cc1`, the Potency was 2 µM (active).
On the same count and under the same terms, next, `CN(/N=C/c1cc(Br)cc(Br)c1O)c1cccc(C(F)(F)F)n1`: 11.2 µM (active); `O=C(N/N=C/c1ccc(O)cc1O)c1ccc(NC(=O)C2CCCCC2)cc1`: 12.6 µM (active); `CC(=O)Nc1ccc(N(CC(O)Cn2c3ccccc3c3ccccc32)S(=O)(=O)c2ccc(C)cc2)cc1` (stereo not drawn): 20 µM (active).
In the case of `O=C(O)CCn1cc(/C=C/C(=O)c2ccc(Cl)cc2)c(-c2ccc(Br)cc2)n1`, the Potency was 10 µM (active).
Turning to `O=C(Nc1ccc(Cl)c(Cl)c1)c1cccc(S(=O)(=O)NCc2cccnc2)c1`, the Potency is 1.58 µM (active).

The values are drawn from PubChem BioAssay AID1745847 (National Center for Advancing Translational Sciences (NCATS), 2022).
